Gli-Sufu antag – Gli-Sufu pathway antagonists, primary screen, luciferase luminescence, Sufu-KO-LIGHT cells, uHTS; Sufu-KO-LIGHT fibroblasts, Gli luciferase reporter luminescence; inhibition, % at 5 µM; actives 0.74% (n = 340,000); AID 588413, 2011;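 active = inhibition above about 55%, limit read from the data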;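 note: 0% = DMSO-treated cells and 100% = wells with medium but no cells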
Beta apoptosis – inhibitors of cytokine-induced beta cell apoptosis, primary screen, luminescence; INS-1E cytokine-induced death, ATP luminescence, 48 h; percent of positive-control rescue, neutral wells zero; protection from apoptosis, % (concentration not given with the values); actives 0.8% (n = 300,000);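 active = Every replicate reaches about 75%, or at least half do and their mean reaches it too, limit read from the data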;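 note: 0% = cytokine-treated negative control wells and 100% = positive control rescue; higher means more ATP so stronger rescue from cytokine killing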
Mdm2 MdmX PPI – inhibitors of human Mdm2-MdmX association, primary screen, cell-based, luminescence, split luciferase, SaOS-2, uHTS; SaOS-2 split-luciferase Mdm2/MdmX complementation; inhibition, % at 8 µM; actives 3% (n = 330,000);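 active = inhibition of at least 50% at 8 µM in the primary screen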
Target sequence (O15151 whole entry, looked up): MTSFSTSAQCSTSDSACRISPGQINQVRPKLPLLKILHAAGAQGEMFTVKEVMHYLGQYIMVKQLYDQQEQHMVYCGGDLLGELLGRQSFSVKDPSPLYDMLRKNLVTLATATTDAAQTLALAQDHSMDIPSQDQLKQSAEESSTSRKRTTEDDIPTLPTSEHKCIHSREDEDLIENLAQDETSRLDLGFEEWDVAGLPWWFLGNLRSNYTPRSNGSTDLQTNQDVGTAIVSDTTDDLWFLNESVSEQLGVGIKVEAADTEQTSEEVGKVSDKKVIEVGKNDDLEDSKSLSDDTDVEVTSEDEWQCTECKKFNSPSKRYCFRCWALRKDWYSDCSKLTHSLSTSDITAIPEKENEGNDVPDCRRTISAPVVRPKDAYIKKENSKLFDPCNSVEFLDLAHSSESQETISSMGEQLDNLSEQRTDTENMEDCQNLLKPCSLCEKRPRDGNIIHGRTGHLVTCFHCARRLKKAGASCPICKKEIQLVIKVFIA
Target sequence (Q00987 whole entry, looked up): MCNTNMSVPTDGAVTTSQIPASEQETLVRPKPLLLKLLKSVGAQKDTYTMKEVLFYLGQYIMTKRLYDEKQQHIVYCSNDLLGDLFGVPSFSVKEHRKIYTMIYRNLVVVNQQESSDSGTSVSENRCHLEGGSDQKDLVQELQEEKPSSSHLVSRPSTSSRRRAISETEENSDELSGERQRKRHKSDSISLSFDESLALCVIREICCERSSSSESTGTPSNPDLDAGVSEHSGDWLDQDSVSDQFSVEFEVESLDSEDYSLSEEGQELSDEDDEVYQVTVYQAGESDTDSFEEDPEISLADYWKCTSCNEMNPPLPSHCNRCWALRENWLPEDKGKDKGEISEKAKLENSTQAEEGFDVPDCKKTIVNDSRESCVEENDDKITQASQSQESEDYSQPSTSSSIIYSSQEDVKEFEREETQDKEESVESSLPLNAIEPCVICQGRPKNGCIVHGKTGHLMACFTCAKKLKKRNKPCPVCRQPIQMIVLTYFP
697 NFkB inh – inhibitors of PMA/ionomycin-induced NF-kB reporter, 697 cells, primary screen, B-cell NF-kB inhibitor project, cell-based, luminescence, uHTS | 697 B-cell NF-kB luciferase reporter, 16 h | inhibition, % at 4 µM | actives 0.33% (n = 330,000); in the data active = inhibition above about 35%
Jurkat NFkB inh – inhibitors of induced NF-kB luciferase reporter, primary screen, TCR NF-kB activation inhibitor project, cell-based, luminescence, uHTS. inhibition, % at 4 µM. actives 0.53% (n = 330,000). AID 435003, 2010. Jurkat, PMA/ionomycin-induced NF-kB luciferase reporter; in the data active = inhibition above about 50%
Jurkat NFkB conf – PMA/ionomycin-induced NF-kB reporter inhibitors, Jurkat retest, confirmation, T-cell NF-kB inhibitor project, cell-based, luminescence, single concentration; shares compounds with Jurkat NFkB inh; Jurkat NF-kB luciferase, 16 h; inhibition, % at 4 µM; actives 27% (n = 2,700);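 active = inhibition reaching about 45% at 4 µM in either replicate, limit read from the data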;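 note: plate controls were PMA/ionomycin stimulated DMSO wells for no effect and unstimulated DMSO wells for full effect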
697 NFkB conf – PMA/ionomycin-induced NF-kB reporter inhibitors, 697 retest, confirmation, B-cell NF-kB inhibitor project, cell-based, luminescence, single concentration; shares compounds with 697 NFkB inh; 697 B-cell NF-kB luciferase, 16 h; inhibition, % at 4 µM; actives 35% (n = 2,000); AID 449746, 2010; in the data active = inhibition mostly above about 28%, no sharp cut-off; inactive = mostly below about 22%
Mdm2 MdmX conf – Mdm2-MdmX complex disruptors, retested hits, confirmation, luminescence, single concentration | inhibition, % at 8 µM | actives 55% (n = 10,000) | Mdm2-MdmX binding, luminescent assay | shares compounds with Mdm2 MdmX PPI; in the data active = inhibition above about 40%
Full FLuc ctr – full-length luciferase signal inhibition, confirmation, counter-screen for Mdm2/MdmX interaction inhibitor project, cell-based, single concentration, SaOS-2 | AID 504607, 2011 | shares compounds with Mdm2 MdmX PPI | inhibition, % at 8 µM | SaOS-2 full-length luciferase counterscreen, luminescence | actives 77% (n = 6,200);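 active = mean inhibition at 8 µM reaching about 37%, which flags the compound as non-specific, limit read from the data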;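 note: p53-null SaOS-2 cells with luciferase driven by a doxycycline-inducible promoter; compound on cells about two nights before reading with doxycycline added after day one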
Gli antag conf – Gli-SUFU pathway antagonists, confirmation, single concentration, luciferase luminescence, Sufu-KO-LIGHT cells; shares compounds with Gli-Sufu antag; Gli luciferase reporter; inhibition, % at 5 µM; actives 40% (n = 2,500); AID 602428, 2012;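 active = mean inhibition at 5 µM reaching about 45%, limit read from the data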;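 note: plate controls were DMSO-treated cells for no effect and wells lacking cells for full effect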
SufuKO cytotox – cytotoxicity in Sufu-KO-LIGHT cells, confirmation, cytotoxicity control for Gli-SUFU antagonist project, cell-based, ATP luminescence, single concentration | shares compounds with Gli-Sufu antag | cytotoxicity, % at 5 µM | actives 32% (n = 2,500) | AID 651994, 2013;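 active = mean cytotoxicity at 5 µM above about 25%, limit read from the data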;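 note: cells exposed to compound overnight for roughly 16 to 18 hours; plate controls were DMSO wells with cells for no effect and medium without cells for full effect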
Wnt3a cs – Wnt3a reporter signal inhibition, confirmation, counter-screen for Gli-SUFU antagonist project, Wnt-LIGHT cells, luminescence, single concentration; shares compounds with Gli-Sufu antag; Wnt3a-driven luciferase reporter; actives 20% (n = 2,500); inhibition, % at 6.25 µM;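 active = mean inhibition above about 25%, limit read from the data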
Active calls of the source: *; . = no result given. Compounds with a hit are over-represented: about 4% of the library has one in this group of screens.

SMILES	Gli-Sufu antag	Beta apoptosis	Mdm2 MdmX PPI	697 NFkB inh	Jurkat NFkB inh	Jurkat NFkB conf	697 NFkB conf	Mdm2 MdmX conf	Full FLuc ctr	others
C=CCOC(=O)COc1cc(C)cc2oc(=O)c3c(c12)CCC3	-1.9	0.8	20.6	40.2*	13.4	.	32.5*	.	.
Cn1cccc1/C=C1\C(=O)NC(=O)N(Cc2ccccc2)C1=O	38.8	7.3	45.3	-65.6	40.0	.	.	.	.
C[C@]12CC[C@H]3[C@@H](CC[C@]4(O)C[C@@H](O)CC[C@]34C=O)[C@@]1(O)CC[C@@H]2C1=CC(=O)OC1	-0.3	0.0	69.5*	-52.9	98.3*	86.3*	.	69.1*	28.0
CCN(CC)P(=O)(NC(=O)C(Cl)(Cl)Cl)N(CC)CC.[Cl-].[Cl-].[Cl-].[Nd+3]	-3.9	-6.7	2.3	11.4	7.4	.	.	.	.
Cn1c(=O)cc(OCC(=O)N2CCC3(CC2)OCCO3)c2ccccc21	9.4	-2.5	21.1	42.4*	14.8	.	39.6*	.	.
COC(=O)C[C@]1(C(=O)OC)CN(C#N)N(c2ccc(Cl)cc2)C12c1ccccc1-c1ccccc12	37.9	111.6*	98.6*	-26.3	97.3*	76.5*	.	7.0	.
C#C[C@]1(O)CCC2C3C(=O)C=C4C(Cl)=CCC[C@]4(C)C3CC[C@@]21C (some centres not stated)	4.2	.	.	.	.	.	.	.	.
COc1cc2c(c(OC)c1OC)-c1ccc(O)cc1[C@@H](NC(C)=O)CC2	38.4	58.7	63.0*	-487.4	77.2*	64.1*	-201.2	64.8*	106.7*
COc1ccc(C[C@H]2NC[C@H](O)[C@H]2OC(C)=O)cc1	86.6*	51.5	98.0*	100.4*	99.6*	99.3*	94.1*	98.4*	4.6	Gli antag conf=91.8*;SufuKO cytotox=75.0*;Wnt3a cs=103.5*
CC(C)CCC1(CCO)C(=O)NC(=S)NC1=O	1.2	.	.	.	.	.	.	.	.
OC1(c2ccccc2)CCNC2CCCCC21 (configuration not stated)	20.9	-2.9	16.8	-5.3	-6.4	.	.	.	.
CCCCCn1c(=O)c(C(=O)Nc2ccccc2)c(O)c2ccccc21	-0.8	46.4	30.6	-24.5	-5.3	.	.	.	.
COC(=O)C1=C(c2ccccc2OCc2ccccc2)C[C@@H]2CC[C@H]1N2C(=O)NCCc1ccc(F)cc1	11.2	5.2	21.6	2.8	20.7	.	.	.	.
CC(=O)c1cn(CCCOc2ccccc2)c2ccccc12	50.3	30.2	17.1	-22.8	10.1	.	.	.	.	Gli antag conf=18.9;SufuKO cytotox=7.1;Wnt3a cs=-7.5
C[C@]12CCC3C(CCC4=CC(O)CC[C@@]43/C=N/O)C1(O)CCC2C1=CC(=O)OC1 (some centres not stated)	-2.4	-3.4	58.4*	-26.8	95.3*	79.2*	.	72.0*	18.7
C=C1C(O)[C@@H]2O[C@]3(CC[C@H](/C=C/C(C)[C@@H]4CC(C)=CC5(O[C@H](C[C@@](C)(O)C(=O)O)CCC5O)O4)O3)CC[C@H]2O[C@@H]1C(O)CC(C)[C@H]1OC2(CCCCO2)CCC1C (some centres not stated)	93.0*	84.6*	98.0*	100.3*	101.0*	99.0*	79.2*	99.9*	0.4
CCCCn1c(=O)c(C(=O)Nc2ccccn2)c(O)c2ccccc21	.	28.7	30.1	-22.5	4.4	.	.	.	.
Fc1ccc(C(OCCN2CCCC2)c2ccc(F)cc2)cc1	11.7	.	-7.1	-4.6	1.7	.	.	.	.
COc1ccc(C2=NCc3nnc(C)n3-c3ccc(Cl)cc32)cc1Cl	32.1	-0.2	64.9*	44.9*	-31.2	.	35.4*	28.2	.
COC(=O)C1=C(c2cc3ccccc3o2)C[C@@H]2CC[C@H]1N2C(=O)NCc1cccc2ccccc12	5.4	-6.6	20.0	2.6	14.8	.	.	.	.
CCOc1ccc(-c2c(C)n(-c3ccc(OCC)cc3)c3[n+]2CCCCC3)cc1	88.2*	.	87.6*	48.1*	100.3*	78.8*	59.5*	86.8*	48.7*
Cn1cnc([N+](=O)[O-])c1Sc1ccc([N+](=O)[O-])cc1	10.2	-20.4	0.9	36.2*	20.3	.	42.8*	.	.
C=C(C)[C@@]12OC3(c4ccccc4)O[C@@H]1C1[C@@H]4O[C@]4(CO)[C@@H](O)[C@]4(O)C(=O)C(C)=C[C@H]4[C@@]1(O3)[C@H](C)[C@H]2OC(=O)/C=C/C=C/c1ccccc1 (some centres not stated)	18.0	2.6	76.8*	-49.0	81.4*	47.5	.	12.1	.
Cc1ccc(-c2cc(-c3ccccc3)cc(-c3ccccc3)[n+]2-c2ccccc2)cc1	90.0*	121.0*	96.1*	-11.5	53.6*	30.6	.	92.0*	12.7
Oc1ccccc1C1NCc2ccccc2-n2cccc21 (configuration not stated)	0.9	-2.8	15.1	4.2	-4.0	.	.	.	.
C=CC[C@@H](CC/C=C/C=C/CC/C=C\[C@@H]1CSC([C@@H]2C[C@@H]2C)=N1)OC	47.2	.	55.8*	-325.4	74.5*	52.2*	-144.4	49.1*	113.9*
CCN(CC)P(=O)(c1n(CC)cc[n+]1CC)N(CC)CC	-2.4	2.3	16.4	12.1	-6.0	.	.	.	.
CC(C)[N+]12CCC(CC1)C(C(O)(c1ccccc1)c1ccccc1)C2 (configuration not stated)	5.2	-3.4	-15.7	16.8	3.0	.	.	.	.
